Beta2AR agonist – human beta-2 adrenergic receptor agonism by FAP; response, % (concentration not given with the values); Am2.2-beta2AR cells, FAP receptor internalization, flow cytometry; AID 504454; P07550; 340,000 tested, 0.43% active;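 active = response above a set limit, near 3 SD of response in nonfluorescent compounds, cut at about 42% in these data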
Target sequence (P07550 whole entry, looked up): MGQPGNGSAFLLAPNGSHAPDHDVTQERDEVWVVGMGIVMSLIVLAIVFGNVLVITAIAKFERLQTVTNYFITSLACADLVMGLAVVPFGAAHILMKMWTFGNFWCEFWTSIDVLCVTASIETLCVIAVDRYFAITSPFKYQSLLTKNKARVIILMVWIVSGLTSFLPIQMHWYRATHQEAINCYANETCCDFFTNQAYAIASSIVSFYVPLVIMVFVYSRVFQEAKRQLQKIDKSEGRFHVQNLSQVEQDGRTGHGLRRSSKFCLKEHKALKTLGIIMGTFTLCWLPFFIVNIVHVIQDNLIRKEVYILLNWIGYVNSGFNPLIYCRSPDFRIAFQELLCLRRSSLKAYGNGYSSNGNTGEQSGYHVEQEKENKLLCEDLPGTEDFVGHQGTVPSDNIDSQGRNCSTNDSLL
Peg3 prom inh – inhibitors of Peg3 promoter. AID 588405. inhibition, % at 20 µM. 360,000 tested, 1.7% active. HeLa PEG-Prom luciferase reporter, luminescence, overnight;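 active = inhibition of at least 50% at 20 µM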
CF NFkB inh – inhibitors of cystic fibrosis induced NF-kB. inhibition, % at 5 µM. KKLEB NF-kB-GFP reporter, PAF-induced, GFP fluorescence overnight. 360,000 tested, 0.86% active;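 active = at least 50% inhibition at 5 µM, scaled per plate between neutral and stimulator controls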;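 note: PAF is a Pseudomonas aeruginosa culture filtrate used as stimulus; plate controls were PAF-stimulated DMSO wells for no effect and unstimulated DMSO wells for full effect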
MITF TRPM1 inh – MITF TRPM1 promoter inhibition in SK-MEL-5 cells. SK-MEL-5 TRPM1 promoter luciferase, 24 h. inhibition, % at 12.5 µM. 330,000 tested, 0.83% active;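 active = mean inhibition across replicates of 60% or more, whatever share of single replicates reaches that level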
HIF-2a inh – blocks HIF-2a reporter activity; inhibition, % at 18.8 µM; AID 624352; 786-0 RCC cells HIF-2a reporter, luciferase luminescence, overnight; 360,000 tested, 0.72% active;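 active = inhibition of the luminescence signal of 40% or more relative to plate controls, in a single-dose primary screen at 18.75 µM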
KKLEB cytotox – counter-screen for CF NF-kB inhibitors: cytotoxicity. KKLEB CF airway cells viability, ATPlite luminescence, overnight; active compounds read low; cells stimulated with P. aeruginosa culture filtrate. 360,000 tested, 0.36% active. activity change (cytotoxicity), % at 5 µM;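 active = corrected activity change at or below -50% at 5 µM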
CF NFkB conf – confirmation of cystic fibrosis induced NF-kB inhibitors. shares compounds with CF NFkB inh. KKLEB CF airway cells, PAF-induced NF-kB-GFP fluorescence, overnight. inhibition, % at 5 µM. 1,300 tested, 64% active. AID 602472; in the data active = inhibition above about 40%;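 note: stimulus PAF is a Pseudomonas aeruginosa filtrate and not platelet activating factor; plate controls were DMSO wells with stimulus for no effect and unstimulated DMSO wells for full effect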
* = called active by the depositor; · = not tested or not shown; ! = a repeat was not active. This is a sample that favours compounds with a hit; in the whole collection about 2.8% have one here.

SMILES	Beta2AR agonist	Peg3 prom inh	CF NFkB inh	MITF TRPM1 inh	HIF-2a inh	KKLEB cytotox	CF NFkB conf
CCOC(=O)C1=C(C)Nc2ccccc2N=C1NC(=O)c1oc2ccccc2c1COC	14	65*	55*	21	4	-15	58*
Cc1ccc(F)c([C@H]2C3C=CCC(c4ccccc4)C3C(=O)N2Cc2ccccc2)c1 (stereo partly drawn)	12	22	63*	-9	36	-16	27
Cc1ccc(NC(=S)NC(=O)c2ccccc2)cc1NC(=S)NC(=O)c1ccccc1	-2	-52	64*	18	-206	-27	27
CCC(=O)Nc1nc(C)c(-c2csc(Nc3cccc(O)c3)n2)s1	26	-59	62*	11	-50	-4	87*
CCNC(=O)C1CCCN(C(=O)c2ccc(C)c(F)c2)CC1 (stereo not drawn)	·	12	4	·	24	-7	·
CCOc1ccc(CCN2C(=S)N([C@@H](CC(C)C)CN3CCCC3CN3C(=S)NC[C@@H]3CC(C)C)C[C@@H]2Cc2ccc(O)cc2)cc1 (stereo partly drawn)	12	10	53*	9	-20	-9	63*
CC1(C)O[C@@H]2C[C@H]3[C@@H]4C[C@H](F)C5=CC(=O)C=C[C@]5(C)[C@H]4[C@@H](O)C[C@]3(C)[C@]2(C(=O)CO)O1	3	4	68*	-5	25	17	19
CC(Sc1nc2ncc(Cl)cc2[nH]1)C(=O)Nc1ccccc1[N+](=O)[O-] (stereo not drawn)	·	15	53*	·	12	-14	3
CC(C)c1nc(Cl)c(C#N)c2c1CCCC2	2	-44	55*	0	6	-4	77*
Nc1[nH]nc2nc(N3CCCC3)nc(-c3ccccc3)c12	-6	5	14	11	18	-7	·
CC(=O)Oc1c(Cl)cc(N(C(C)=O)S(=O)(=O)c2ccccc2)c2ccccc12	8	4	57*	·	2	-19	54*
O=C(N/N=C/c1ccccc1)c1ccc(OCc2ccccc2)cc1	0	-6	-1	-6	-36	10	·
Cc1cnc(NC(=O)C2(C)CCN2C(=O)C(C)C)s1 (stereo not drawn)	·	6	-13	·	11	-4	·
CCOC(=O)c1ccc(NC(=O)c2c(N)n(Cc3ccccc3)c(=O)[nH]c2=O)cc1	3	10	58*	39	3	-48	33
Cc1nc(N)c(C#N)c(-c2cccnc2)c1-c1ccccc1	10	9	63*	1	29	-5	68*
Cc1ccc(S(N)(=O)=O)cc1	15	-9	-1	2	14	-13	·
N#CSCC(=O)c1cccc2ccccc12	23	32	55*	18	20	-35	54*
CC(C)N1CCCC(C)(C(=O)Nc2ccc3c(c2)OCO3)C1 (stereo not drawn)	·	-22	7	·	-9	-4	·
Cc1ccsc1C(=O)N1CCC1(C)C(=O)Nc1ccc2c(c1)OCCO2 (stereo not drawn)	·	-8	-18	·	12	-5	·
CN1CCC(N2CCN(C3CN(Cc4cn(Cc5ccc(C(F)(F)F)cc5)nn4)S(=O)(=O)C3)CC2)CC1 (stereo not drawn)	·	·	·	·	14	·	·
CC(C)(C)CN1CCNC[C@H]1Cc1cccc2ccccc12	14	-2	-23	0	-5	6	·
CC1(C(=O)NCCc2ccccc2)Cc2c(-c3cccc(C(N)=O)c3)ccnc2O1 (stereo not drawn)	·	22	0	·	25	-4	·
Cc1ccccc1C[n+]1cccc2ccccc21	2	4	6	15	9	-12	·
COc1ccc(/C=C/c2c(-c3ccc(OC)cc3)oc3ccc(-c4ccc(OC)cc4)cc23)cc1	5	21	-3	8	-12	-2	·
Nc1ncc(-c2ccccc2)c(-c2ccc(O)cc2O)n1	-14	43	51*	14	12	-12	69*
CCOC(=O)c1cccc(NS(=O)(=O)c2ccc(NC(C)=O)cc2)c1	0	10	52*	5	16	0	44*

Compound activity (PubChem BioAssay)
